The record followed here is the antibiotic and cytotoxicity screens of Wong et al. (2023).

In all, about 39,000 compounds went through this assay and about 3,300 (8.5%) were called active. For the sample, actives were picked, then their nearest neighbours and some compounds at random.

This test has as its system HepG2. Description: cytotoxicity call (relative viability < 0.9). The settings on record: 10 µM.
As to `NCc1ccc(S(=O)(=O)O)cc1`, the cytotoxicity call was “inactive”.

As to `C[C@@H]1CN([C@H](C)CO)S(=O)(=O)c2ccc(C#Cc3cccc(F)c3)cc2O[C@H]1CN(C)S(=O)(=O)c1cn(C)cn1`, the cytotoxicity call is “inactive”.

Turning to `C[C@@H]1CN([C@H](C)CO)C(=O)c2cc(NC(=O)NC3CCCCC3)ccc2O[C@H]1CN(C)C(=O)Nc1cccc2ccccc12`, the cytotoxicity call was “inactive”.

As for `C[C@@H]1CN([C@H](C)CO)C(=O)c2cc(NS(=O)(=O)c3ccc(Cl)cc3)ccc2O[C@@H](C)CCCCO[C@@H]1CN(C)S(=O)(=O)c1ccc(Cl)cc1`, the cytotoxicity call is “inactive”.

Consider `C[C@H]1CCCCO[C@H](CN(C)C(=O)Nc2ccc3c(c2)OCO3)[C@@H](C)CN([C@@H](C)CO)C(=O)c2cc(NC(=O)C3CCCCC3)ccc2O1`, for which the cytotoxicity call was “inactive”.

With `NC(=O)N1C(=O)[C@H]2[C@H](C1=O)[C@H]1C=C(CCCO)[C@@H]2[C@H](c2cccs2)N1Cc1cc2c(cc1Br)OCO2`, the cytotoxicity call was “inactive”.

With `CC(C)(CO)c1cc2cc(NC(=O)C3(c4ccc5c(c4)OC(F)(F)O5)CC3)c(F)cc2n1C[C@@H](O)CO`, the cytotoxicity call is “inactive”.

For the compound `Cc1noc(C)c1NC(=O)N(C)C[C@@H]1OCCCC[C@@H](C)Oc2ccc(NC(=O)NC3CCCCC3)cc2C(=O)N([C@H](C)CO)C[C@H]1C`, the cytotoxicity call was “inactive”.

`CC(C)NC(=O)Nc1ccc2c(c1)C(=O)N([C@H](C)CO)C[C@@H](C)[C@H](CN(C)S(C)(=O)=O)OCCCC[C@H](C)O2`: the cytotoxicity call is “inactive”.

Consider `C[C@@H]1CN([C@H](C)CO)C(=O)c2cc(NC(=O)Nc3ccc(C(F)(F)F)cc3)ccc2O[C@@H]1CN(C)Cc1ccc2c(c1)OCO2`, for which the cytotoxicity call was “active”.

In the case of `CN1C(=O)c2cc(NC(=O)c3ccc(F)cc3)ccc2OC[C@H]2O[C@H](CC(=O)N3CCOCC3)CC[C@H]21`, the cytotoxicity call is “inactive”.

Take `C[C@@H]1CCCCO[C@@H](CN(C)Cc2ccccc2)[C@@H](C)CN([C@H](C)CO)C(=O)c2cc(NC(=O)c3ccccc3)ccc2O1`: the cytotoxicity call was “inactive”.

`CC(C)NC(=O)Nc1ccc2c(c1)C(=O)N([C@H](C)CO)C[C@@H](C)[C@H](CN(C)Cc1ccc(C(F)(F)F)cc1)OCCCC[C@@H](C)O2`: the cytotoxicity call was “active”.

Take `CCn1c(=O)cc(N2CCC(C)CC2)[nH]c1=O`: the cytotoxicity call is “inactive”.

In the case of `O=C(C[C@H]1C=C[C@H](NC(=O)C2CC2)[C@@H](CO)O1)NCCCN1CCOCC1`, the cytotoxicity call is “inactive”.

In the case of `CO[C@H]1CN(C)C(=O)c2cc(NC(=O)C3CC3)ccc2OC[C@@H](C)N(C(=O)CN2CCOCC2)C[C@@H]1C`, the cytotoxicity call was “inactive”.

For `C[C@H]1CCCCO[C@@H](CN(C)Cc2ccccc2)[C@@H](C)CN([C@@H](C)CO)C(=O)c2cc(NS(=O)(=O)c3cccs3)ccc2O1`, the cytotoxicity call is “active”.

Turning to `CC(C)(C)NC(=O)C1CN(Cc2cccnc2)CCN1CC(O)CC(Cc1ccccc1)C(=O)NC1c2ccccc2CC1O` (centres undefined), the cytotoxicity call is “active”.

For `C[C@@H]1CCCCO[C@H](CN(C)C(=O)CCCN(C)C)[C@H](C)CN([C@@H](C)CO)C(=O)c2cc(NC(=O)Nc3ccc(F)cc3)ccc2O1`, the cytotoxicity call is “inactive”.

As for `C[C@H]1CN([C@@H](C)CO)C(=O)c2cc(C#Cc3ccccc3F)cnc2O[C@H]1CN(C)S(=O)(=O)c1ccccc1F`, the cytotoxicity call was “inactive”.

For the compound `COc1nc(C#N)nc(N2CCCCC2)n1`, the cytotoxicity call is “inactive”.

`CC(C)=CCC[C@](C)(O[C@@H]1O[C@H](CO[C@@H]2OC[C@@H](O)[C@H](O)[C@H]2O)[C@@H](O)[C@H](O)[C@H]1O)[C@H]1CC[C@]2(C)[C@@H]1[C@H](O)C[C@@H]1[C@@]3(C)CC[C@H](O[C@@H]4O[C@H](CO)[C@@H](O)[C@H](O)[C@H]4O)C(C)(C)[C@@H]3CC[C@]12C`: the cytotoxicity call is “inactive”.

Consider `COC(=O)C1=C(C#N)NC(C)=C(C(=O)OC(C)C)C1c1cccc([N+](=O)[O-])c1` (centres undefined), for which the cytotoxicity call is “active”.

Regarding `CO[C@@H]1CN(C)C(=O)c2cc(NC(=O)CC(F)(F)F)ccc2OC[C@@H](C)N(S(=O)(=O)c2cn(C)cn2)C[C@@H]1C`, the cytotoxicity call is “inactive”.
